High-throughput results as filed in PubChem.
HIF-2a inh: blocks HIF-2a reporter activity. 786-0 RCC cells HIF-2a reporter, luciferase luminescence, overnight. inhibition, % at 18.8 µM. 360,000 tested, 0.72% active. AID 624352;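 active = inhibition of the luminescence signal of 40% or more relative to plate controls, in a single-dose primary screen at 18.75 µM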
Peg3 prom inh: reduces Peg3 promoter-driven luciferase expression in HeLa. inhibition, % at 20 µM. 360,000 tested, 1.7% active. AID 588405. HeLa PEG-Prom luciferase reporter, luminescence, overnight;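 active = inhibition of at least 50% at 20 µM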
ABHD5-PLIN5 inh: blocks binding of human ABHD5 to perilipin-5; 360,000 tested, 0.78% active; Split G. princeps luciferase complementation, luminescence, 4 h; inhibition, % at 4 µM; Q00G26+Q8WTS1;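 active = inhibition above the mean inhibition across every tested compound plus 3 SD, cut at about 22% in these data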;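 also: 0% = DMSO only wells and the 100% control is not disclosed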
Target sequence (Q00G26 whole entry, looked up): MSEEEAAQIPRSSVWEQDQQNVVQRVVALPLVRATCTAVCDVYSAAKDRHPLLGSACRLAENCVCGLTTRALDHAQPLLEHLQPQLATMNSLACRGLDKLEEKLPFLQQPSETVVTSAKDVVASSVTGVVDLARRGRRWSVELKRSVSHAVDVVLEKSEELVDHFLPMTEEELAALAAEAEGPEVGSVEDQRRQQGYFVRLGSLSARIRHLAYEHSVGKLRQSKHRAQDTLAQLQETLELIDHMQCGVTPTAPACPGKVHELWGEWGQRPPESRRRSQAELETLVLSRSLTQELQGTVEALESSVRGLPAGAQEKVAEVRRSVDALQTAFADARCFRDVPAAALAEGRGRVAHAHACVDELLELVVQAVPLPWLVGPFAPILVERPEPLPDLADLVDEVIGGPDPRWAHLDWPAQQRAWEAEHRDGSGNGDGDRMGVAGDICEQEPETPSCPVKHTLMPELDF
Target sequence (Q8WTS1 whole entry, looked up): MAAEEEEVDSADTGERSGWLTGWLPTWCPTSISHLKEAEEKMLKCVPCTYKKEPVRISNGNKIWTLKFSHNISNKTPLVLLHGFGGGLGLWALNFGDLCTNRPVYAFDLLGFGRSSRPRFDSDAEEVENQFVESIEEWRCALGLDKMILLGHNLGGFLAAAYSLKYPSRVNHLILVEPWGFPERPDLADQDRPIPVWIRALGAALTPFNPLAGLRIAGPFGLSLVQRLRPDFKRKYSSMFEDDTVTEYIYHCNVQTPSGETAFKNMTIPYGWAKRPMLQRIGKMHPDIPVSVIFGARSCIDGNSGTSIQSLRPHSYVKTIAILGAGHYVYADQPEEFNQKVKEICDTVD
KKLEB cytotox: reduces viability of KKLEB cystic fibrosis airway cells; KKLEB CF airway cells viability, ATPlite luminescence, overnight; hits give low values; cells stimulated with P. aeruginosa culture filtrate; 360,000 tested, 0.36% active; activity change (cytotoxicity), % at 5 µM;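 active = corrected activity change at or below -50% at 5 µM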
CF NFkB inh: inhibitors of cystic fibrosis induced NF-kB | KKLEB NF-kB-GFP reporter, PAF-induced, GFP fluorescence overnight | inhibition, % at 5 µM | 360,000 tested, 0.86% active;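 active = at least 50% inhibition at 5 µM, scaled per plate between neutral and stimulator controls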;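 also: PAF is a Pseudomonas aeruginosa culture filtrate used as stimulus; plate controls were PAF-stimulated DMSO wells for no effect and unstimulated DMSO wells for full effect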
TRPM1 prom inh: inhibitors of MITF-driven TRPM1 promoter in melanoma cells; SK-MEL-5 TRPM1 promoter luciferase, 24 h; inhibition, % at 12.5 µM; 330,000 tested, 0.83% active; AID 488899;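 active = mean inhibition across replicates of 60% or more, whatever share of single replicates reaches that level; inconclusive = some that reach 60%, reason not given; inactive = mean inhibition across replicates below 60%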
* marks the source's active call; other numbers are inactive results; ? = inconclusive; / = not tested or not shown. Compounds with a hit are over-represented: about 3.1% of the library has one in this group of screens.

SMILES	HIF-2a inh	Peg3 prom inh	ABHD5-PLIN5 inh	KKLEB cytotox	CF NFkB inh	TRPM1 prom inh
O=C(COC(=O)c1cc([N+](=O)[O-])ccc1N1CCOCC1)Nc1ccc(Cl)cn1	13	53*	5	-15	22	-14
CCOC(=O)c1ccc(NC(=O)C(=O)NCC2(c3ccc(OC)cc3)CCOCC2)cc1	16	14	0	3	12	-11
CCOc1ccc(N2C(=O)CC(Sc3ncccn3)C2=O)cc1 (centres undefined)	2	1	-2	7	-2	0
CC(C)(C)NC(=O)CN(C(=O)C(=O)Nc1ccc2c(c1)OCCO2)C(C)(C)C	9	12	-4	-5	20	1
O=C(CSc1ccc(Cl)cc1)N/N=C/c1ccc([N+](=O)[O-])o1	-34	-29	1	-9	-8	62*
Cc1ccc(-c2csc(N3CCN(CCCn4c(-c5ccncc5)nc5ccccc54)CC3)n2)cc1	-16	36	6	-9	16	67*
COc1ccc(C)cc1Nc1n[n+](-c2ccccc2)c(-c2c(OC)ccc3ccccc23)s1	-26	56*	17	-6	38	66*
CC(OC(=O)c1cccc(-n2cnnn2)c1)C(=O)Nc1ccc(F)c(F)c1F (centres undefined)	4	4	10	-4	-5	4
CCSc1ncnc2c1sc1nc3c(cc12)COC(C)(C)C3	-291	-320	-4	20	-38	-71
COc1ccc(OCC(O)CNCCOc2ccccc2OC)c(C(C)(C)C)c1 (centres undefined)	26	63*	-2	2	12	-3
O=C1c2cccc3cccc(c23)C(=O)N1c1nccs1	-8	-19	8	12	-49	-3
Cc1cc(OC(=O)c2cc(Cl)ccc2Cl)c([N+](=O)[O-])c(=O)[nH]1	0	0	2	10	-7	-3
COc1ccc(N(C)S(=O)(=O)c2cccc(C(=O)NC3CCCCC3C)c2)cc1 (centres undefined)	17	102*	-1	-13	7	12
COC(=O)c1ccccc1SC(CC(=O)c1ccccc1)c1ccc(F)cc1 (centres undefined)	-48	-18	3	-14	-2	-37
C(=C\CSc1nnnn1-c1ccccc1)/CSc1nnnn1-c1ccccc1	3	26	3	-2	11	8
COc1ccc(/C=N/Nc2cc(C)nc3ccccc23)cc1	-22	103*	8	0	-100	78*
FC(F)(F)c1ccccc1Cc1c(C2CCCCC2)nc2ccc(Br)cn12	-52	-47	-10	-25	38	/
CCN(CC)CCn1c(=N)n(CC(=O)c2ccc(Br)s2)c2ccccc21	8	80*	10	-11	9	/
O=C(NC(=S)NNC(=O)c1cnccn1)c1ccc(F)cc1	3	23	1	17	7	-2
COc1ccc(CCNC(=O)c2cc3c(=O)n4cccc(C)c4nc3n(CCCN3CCOCC3)c2=N)cc1	8	57*	6	-5	-12	73*
CCN(CC)C(=O)CSc1nc2ccccc2c(=O)n1CC	10	19	1	-9	5	-9
CCCCOc1ccc(Br)cc1/C(C)=N/NC1=NCCN1	26	41	13	-18	34	82*
Cc1cc(N2CCN(C)CC2)ccc1NC(=O)c1cccc(S(=O)(=O)N2CCc3ccccc3C2)c1	18	109*	16	15	-5	38
COc1ccc(-c2cc(C#N)nc(Cl)n2)cc1	14	39	20	-10	1	66*
CCOC(=O)C1CCN(C(=O)Cn2cnc3sc(C)c(S(=O)(=O)N4CCOCC4)c3c2=O)CC1	10	-2	-6	2	-6	-2
Cc1cc(C)cc(N(C(=O)c2nsc(Cl)c2Cl)C(C(=O)NC2CCCC2)c2ccc(O)cc2)c1 (centres undefined)	8	60*	-2	-5	13	17
CNC(=S)N1N=C(c2cccs2)CC1c1ccc(F)cc1 (centres undefined)	14	25	-4	0	-12	6
COc1cnc(-c2ccccn2)nc1NC(C)C	-12	36	2	-19	-3	66*
Cc1ccc(S(=O)(=O)/N=C2/C=C(Sc3ncn[nH]3)C(=O)c3ccccc32)cc1	98*	106*	40*	-58*	100*	91*
COc1ccc(C(=O)/C=C/c2cccs2)c(OC(=O)N2CCOCC2)c1	6	17	6	-2	-9	-7
